Compounds with a hit are over-represented: about 1.3% of the library has one in this group of screens.
NR2F2 inh: NR2F2 (human) inhibition, primary screen; P24468; HEK293T NGFI-A luciferase reporter, luminescence; inhibition, % at 8.6 µM; 370,000 compounds, 0.7% hits; AID 686940;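 active means inhibition above a per-plate cutoff, mean inhibition of test wells between control levels plus 3 SD, cut at about 38% in these data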;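 further: cells cotransfected with COUP-TFII expression vector driving the NGFI-A reporter; 0% = median of COUP-TF2 test wells and 100% = reporter-only cells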
SRC2 inh: inhibits human steroid receptor coactivator 2. HEK293 GAL4-SRC2 luciferase reporter, luminescence. inhibition, % at 9 µM. 370,000 compounds, 0.17% hits. AID 651957;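 active means inhibition above the mean inhibition of all tested compounds plus 3 SD, set per campaign, cut at about 52% in these data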;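 further: 0% = DMSO treated cells and 100% = cells given Gossypol at 36 µM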
SRC1 inh: inhibits human SRC1 coactivator. Q15788. inhibition, % at 3.6 µM. HEK293 GAL4-SRC1 luciferase reporter, luminescence. 360,000 compounds, 0.12% hits;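 active means inhibition above the campaign mean plus 3 SD, with each screening campaign given its own cutoff, cut at about 60% in these data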;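 further: 0% = DMSO treated cells and 100% = gossypol at 36 µM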
Target sequence (Q15788 whole entry, looked up, the tested form may be a part): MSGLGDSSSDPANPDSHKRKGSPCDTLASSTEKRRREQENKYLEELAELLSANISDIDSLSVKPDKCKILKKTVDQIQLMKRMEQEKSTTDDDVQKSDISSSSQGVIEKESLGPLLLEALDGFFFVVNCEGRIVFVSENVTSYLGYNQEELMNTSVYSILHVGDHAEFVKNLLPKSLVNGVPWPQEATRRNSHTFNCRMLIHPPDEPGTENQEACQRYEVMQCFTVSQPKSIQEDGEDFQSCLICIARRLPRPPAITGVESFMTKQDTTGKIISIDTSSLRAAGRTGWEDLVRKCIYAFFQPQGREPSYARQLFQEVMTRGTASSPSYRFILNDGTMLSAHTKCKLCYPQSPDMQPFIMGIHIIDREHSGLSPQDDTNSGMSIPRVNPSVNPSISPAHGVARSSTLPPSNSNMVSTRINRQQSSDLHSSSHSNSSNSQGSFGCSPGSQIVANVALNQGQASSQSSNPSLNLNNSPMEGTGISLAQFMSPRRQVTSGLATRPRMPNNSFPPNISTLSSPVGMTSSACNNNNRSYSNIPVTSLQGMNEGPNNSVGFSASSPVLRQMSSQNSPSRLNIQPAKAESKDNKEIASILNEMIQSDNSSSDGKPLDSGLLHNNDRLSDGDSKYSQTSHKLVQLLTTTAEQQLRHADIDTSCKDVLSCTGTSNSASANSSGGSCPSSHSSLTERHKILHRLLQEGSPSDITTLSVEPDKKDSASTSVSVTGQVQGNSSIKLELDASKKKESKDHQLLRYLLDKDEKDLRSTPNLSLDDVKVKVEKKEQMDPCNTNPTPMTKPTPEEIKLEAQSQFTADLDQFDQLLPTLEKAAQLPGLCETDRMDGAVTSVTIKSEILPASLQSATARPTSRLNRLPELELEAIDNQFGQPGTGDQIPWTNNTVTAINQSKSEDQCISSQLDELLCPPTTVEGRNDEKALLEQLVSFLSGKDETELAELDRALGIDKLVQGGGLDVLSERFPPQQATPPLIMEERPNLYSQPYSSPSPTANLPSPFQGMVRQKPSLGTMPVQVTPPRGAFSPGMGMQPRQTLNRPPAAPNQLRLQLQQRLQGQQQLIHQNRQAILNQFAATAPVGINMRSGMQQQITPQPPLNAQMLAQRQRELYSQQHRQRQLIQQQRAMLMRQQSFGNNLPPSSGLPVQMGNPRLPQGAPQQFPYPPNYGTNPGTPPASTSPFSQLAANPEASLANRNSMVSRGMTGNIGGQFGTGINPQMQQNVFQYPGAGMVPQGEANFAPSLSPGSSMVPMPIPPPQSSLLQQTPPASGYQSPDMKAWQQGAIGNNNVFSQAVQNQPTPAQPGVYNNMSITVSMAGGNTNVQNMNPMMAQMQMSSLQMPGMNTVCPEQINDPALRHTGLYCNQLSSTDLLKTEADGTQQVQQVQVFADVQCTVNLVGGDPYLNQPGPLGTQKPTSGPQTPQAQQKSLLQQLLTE
Gli-Sufu antag: blocks Gli-Sufu signaling in a luciferase reporter; inhibition, % at 5 µM; 340,000 compounds, 0.74% hits; Sufu-KO-LIGHT fibroblasts, Gli luciferase reporter luminescence; AID 588413;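 active means inhibition above about 55%, limit read from the data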;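 further: 0% = DMSO-treated cells and 100% = wells with medium but no cells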
LRH-1 inv ag: suppresses constitutive activity of human LRH-1; AID 602396; inhibition, % at 3.6 µM; O00482; 360,000 compounds, 0.13% hits; HEK293T StAR-luciferase reporter, LRH-1 transfected, 24 h;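 active means inhibition above the mean inhibition of all tested compounds plus 3 SD, cut at about 73% in these data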;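 further: 0% = DMSO wells and 100% = reporter-only cells lacking LRH-1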
NCOA3 inh: human NCOA3 inhibition; Q9Y6Q9; HEK293 GAL4-SRC3 luciferase reporter, luminescence; inhibition, % at 3.6 µM; 360,000 compounds, 0.17% hits;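 active means inhibition above a per-campaign cutoff, the mean of all compounds plus 3 SD, cut at about 60% in these data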;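 further: 0% = DMSO-treated cells and 100% = gossypol-treated cells at 36 µM; higher means less SRC3-driven luciferase light from the GAL4 reporter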
Gli-Sufu confirm: Gli-SUFU antagonism confirmation, single concentration. shares compounds with Gli-Sufu antag. Sufu-KO-LIGHT cells, Gli luciferase reporter, luminescence. inhibition, % at 5 µM. 2,500 compounds, 40% hits;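 active means mean inhibition at 5 µM reaching about 45%, limit read from the data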;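 further: plate controls were DMSO-treated cells for no effect and wells lacking cells for full effect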
SufuKO cytotox: cytotoxicity counter-screen for Gli-SUFU antagonists | Sufu-KO-LIGHT cells cytotoxicity, ATP luminescence | AID 651994 | shares compounds with Gli-Sufu antag | 2,500 compounds, 32% hits | cytotoxicity, % at 5 µM;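 active means mean cytotoxicity at 5 µM above about 25%, limit read from the data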;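 further: cells exposed to compound overnight for roughly 16 to 18 hours; plate controls were DMSO wells with cells for no effect and medium without cells for full effect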
Wnt3a counter: counter-screen for Gli-SUFU antagonists: Wnt3a reporter inhibition. shares compounds with Gli-Sufu antag. Wnt-LIGHT cells, Wnt3a-driven luciferase reporter, luminescence. inhibition, % at 6.25 µM. 2,500 compounds, 20% hits. AID 651995;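 active means mean inhibition above about 25%, limit read from the data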
Numbers without * were called inactive; · = not tested or not shown.

SMILES	NR2F2 inh	SRC2 inh	SRC1 inh	Gli-Sufu antag	LRH-1 inv ag	NCOA3 inh	Gli-Sufu confirm	SufuKO cytotox	Wnt3a counter
CCc1nnc(N/N=C/c2ccc(N3CCC(C)CC3)c([N+](=O)[O-])c2)n1N	-3.2	-43.2	-4.0	-7.2	28.5	15.8	·	·	·
O=C(Nc1ccc(S(=O)(=O)N2CCCCC2)cc1)c1ccc(CN2CCOCC2)cc1	·	·	28.4	38.0	49.9	45.4	·	·	·
COc1ccc(-c2noc(C3CCCN(C(=O)Nc4cc(C)cc(C)c4)C3)n2)cc1 (stereo unspecified)	-12.0	-26.7	·	·	·	·	·	·	·
Cc1ccc(S(=O)(=O)N2CCN(c3ccc(N4CCOCC4)nn3)CC2)cc1[N+](=O)[O-]	9.9	21.2	-5.6	4.6	-6.2	12.1	·	·	·
CC(C)NC(=O)C1CCN(C(=O)c2cc3sccc3n2Cc2ccc(F)cc2)CC1	·	·	5.1	60.5*	-23.6	-13.4	40.0	10.9	7.7
CN1/C(=C\C(=O)c2ccco2)C(C)(C)c2ccccc21	29.5	16.9	-21.2	84.4*	15.4	26.6	81.2*	35.2*	24.1
COc1ccc(-n2ncc3c2CC(C)(C)CC3NC(=O)CN2CCOC2=O)cc1 (stereo unspecified)	-2.4	2.5	3.4	60.5*	0.9	18.0	22.4	11.8	-9.8
Cc1cccc(N2CCN(C(=O)c3cc(S(=O)(=O)N4CCOCC4)cn3C)CC2)c1C	-3.8	3.3	4.3	-8.7	-5.9	11.7	·	·	·
COC(=O)C1CN(Cc2cn(CCC3OCCO3)nn2)CCS(=O)(=O)N1Cc1ccc(Cl)cc1 (stereo unspecified)	15.1	-30.1	·	·	·	·	·	·	·
O=C(CCc1ccccc1-c1ccccc1CCNC(=O)COCc1ccccc1)NCc1ccccc1	2.9	1.6	·	·	·	·	·	·	·
CN(Cc1c(F)cccc1Cl)C(=O)c1cccc(S(=O)(=O)N2CCN(Cc3ccccc3)CC2)c1	12.6	-4.9	-6.5	7.7	-6.0	0.0	·	·	·
Nc1nc(Cl)nc2c1ncn2[C@H]1C[C@H](O)[C@@H](CO)O1	-54.5	-40.6	3.2	83.5*	18.3	-29.8	67.8*	25.1*	50.1*
CCC(Sc1nc(-c2ccccc2)cc(=O)[nH]1)C(=O)O (stereo unspecified)	-2.4	-15.1	-6.0	5.2	19.7	17.6	·	·	·
O=C(CN(CCc1ccccc1)S(=O)(=O)c1ccc(F)cc1)N1CCOCC1	-10.1	-33.7	·	·	·	·	·	·	·
Cc1nnc(N/N=C/c2cc([N+](=O)[O-])c(N3CCC(C)CC3)cc2N2CCC(C)CC2)n1N	4.4	10.6	-7.4	85.0*	20.9	6.5	87.5*	36.4*	-22.3
O=[N+]([O-])c1cccc(-c2nc(NCc3ccccc3)c3ccccc3n2)c1	-3.5	17.2	-8.7	2.9	1.7	2.0	·	·	·
Cc1ccc2c(c1)C1CS(=O)(=O)N(C3CCCC3)C(=O)N1C2 (stereo unspecified)	-13.3	-29.1	·	·	·	·	·	·	·
COc1ccc(N2CCN(C(=O)CSc3nnc4n3C(C)(C)Cc3ccccc3-4)CC2)cc1	-8.3	-31.7	-13.0	14.4	4.6	-4.2	·	·	·
CN(C)C(=O)NCCCC#Cc1ccccc1	-3.8	-5.5	·	·	·	·	·	·	·
COC(=O)/C(=N\Nc1ccc(Cl)cc1)Sc1nnc(-c2ccc(OC)cc2)n1C	-19.5	-7.3	15.7	80.3*	9.5	15.9	15.2	23.8	-15.8
O=c1c2ccccc2n(Cc2ccco2)n1[C@@H](Cc1ccccc1)Cn1cc(-c2ccc(-c3ccccc3)cc2)nn1	-13.4	-7.0	·	·	·	·	·	·	·
O=c1cc(CSc2nnc(Nc3ccccc3)s2)nc2sccn12	12.2	0.6	-20.5	54.9	-22.8	-26.1	19.3	18.3	-8.6
C=CCN1[C@H](CC(C)C)COc2cccc(N3CCSCC3)c2S1(=O)=O	0.9	-14.7	·	·	·	·	·	·	·
COc1ccc(C2CC(C(F)(F)F)n3nc(C(=O)NCc4c(C)nn(C)c4C)c(Cl)c3N2)cc1 (stereo unspecified)	27.6	22.5	20.1	61.5*	20.6	16.9	50.4*	42.0*	-1.3
FC(F)(F)c1ccc(N2CCN(c3cc(-c4ccccc4)nc4ncnn34)CC2)nc1	12.5	15.0	-0.4	57.2*	4.8	10.2	49.3*	9.8	-64.0
SMILES	NR2F2 inh	SRC2 inh	SRC1 inh	Gli-Sufu antag	LRH-1 inv ag	NCOA3 inh	Gli-Sufu confirm	SufuKO cytotox	Wnt3a counter
CCOC(=O)c1c(C2COc3ccccc3O2)csc1NC(=O)c1ccccc1 (stereo unspecified)	-27.0	-8.4	13.6	8.9	7.3	11.8	·	·	·
COc1ccccc1C(=O)Nc1nc2ccc(S(C)(=O)=O)cc2s1	-20.3	-32.5	-15.1	-39.0	-8.4	-16.2	·	·	·
COC(=O)[C@]12C[C@H](CC(=O)NCCCN3CCCC3=O)C(=O)N(Cc3ccco3)C1=C[C@H](C(C)C)O[C@@H]2C1CC1	8.0	29.8	·	·	·	·	·	·	·
COc1ccc(-c2nnc(SCC(=O)N/N=C\C=C/c3ccco3)n2-c2ccc(C)cc2)cc1	9.6	-16.2	·	·	·	·	·	·	·
CN(C)c1nc(-c2ccccc2)nc(-c2ccc(Cl)cc2)c1C#N	-8.3	-11.1	-9.2	-76.7	-5.0	7.8	·	·	·
COc1cc(NC(=O)c2ccccc2)c(C)cc1NC(=O)CSc1nnc(-c2ccccc2F)n1-c1ccc(C)cc1	-5.7	3.4	·	·	·	·	·	·	·
COC(=O)[C@H]1C[C@@]2(N3CCCCC3)c3ccccc3N(C(=O)OC(C)(C)C)[C@H]2N1C(=O)OC(C)(C)C	5.3	25.3	·	·	·	·	·	·	·
CCOC(=O)c1ccc2c(c1)n(CC)c(/C=C/N(C)c1ccccc1)[n+]2CC	2.7	-1.0	26.0	83.3*	-0.1	31.3	85.5*	30.7*	33.5*
COc1ccc(N(CC(=O)NCc2ccc(F)cc2)C(=O)CCC(=O)Nc2ccccn2)cc1	-16.3	-13.8	-21.1	68.9*	-5.8	11.8	15.8	22.0	-25.7
CSCCC(NS(=O)(=O)c1ccc(Br)cc1)C(=O)OCC(=O)NC1CC1 (stereo unspecified)	-3.2	-15.7	-3.3	51.4	15.3	21.7	17.2	15.8	3.3
CCCCCN1CCCCC(NC(=O)c2cccc(C(F)(F)F)c2)C1=O (stereo unspecified)	1.5	-0.2	·	·	·	·	·	·	·
COCCn1c(SCC(=O)Nc2cc(C)on2)nc2c(c1=O)SCC2	-5.4	29.1	11.8	51.7	8.2	11.6	20.4	-4.1	-10.7
Cc1ccccc1COC(=O)CNC(=O)c1sc2ccccc2c1Cl	13.2	-35.4	7.1	65.0*	8.7	6.7	20.6	10.2	-0.5
COc1ccc(/C=N/Nc2ncnc(Cl)c2N)cc1OC	3.2	-8.8	-37.7	-9.2	-8.2	-18.9	·	·	·
CSCCC(NC(=O)c1ccco1)C(=O)N1CC(C)OC(C)C1 (stereo unspecified)	0.3	14.6	1.9	57.6*	-17.7	9.3	6.8	-13.0	-13.8

Screens: PubChem BioAssay, several laboratories
